Read-out in assay [1]: Interleukin-1 alpha (IL1a), IL1A (gene 3552)
Kind of assay: BSK_KF3CT_IL1a: BioMAP Diversity Plus: KF3CT Assay for Interleukin-1 alpha (IL1a) Biomarker Activity (AID 2283070). The note with it: primary human keratinocytes with fibroblasts; actives raise or lower the signal. Put shortly: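 Readout is IL-1a level by ELISA, compared bidirectionally with DMSO as baseline. Cells: human keratinocytes co-cultured with foreskin fibroblasts, harvested 24 h post-dose.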

Read-out in assay [2]: TIMP metallopeptidase inhibitor 2 (TIMP2), TIMP2 (gene 7077)
The assay can be described thus: BSK_KF3CT_TIMP2: BioMAP Diversity Plus: KF3CT Assay for TIMP metallopeptidase inhibitor 2 (TIMP2) Biomarker Activity (AID 2283071). The settings on record: primary human keratinocytes with fibroblasts; actives raise or lower the signal. Put shortly: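 Measurements come from ELISA detection of TIMP-2 at 24 hours in a dosed human keratinocyte and foreskin fibroblast co-culture. DMSO serves as negative control and baseline.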

Read-out in assay [3]: Transforming growth factor beta 1 (TGFb1), TGFB1 (gene 7040)
The assay can be described thus: BSK_KF3CT_TGFb1: BioMAP Diversity Plus: KF3CT Assay for Transforming growth factor beta 1 (TGFb1) Biomarker Activity (AID 2283072). The note with it: primary human keratinocytes with fibroblasts; actives raise or lower the signal. Put shortly:
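TGF-b1 ELISA on a 24 h dosed co-culture of human keratinocytes and foreskin fibroblasts; cytotoxicity tracked in parallel cultures by SRB staining.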

Read-out in assay [4]: C-C motif chemokine 2 (Homo sapiens) (UniProt P13500)
Kind of assay: BSK_KF3CT_MCP1: BioMAP Diversity Plus: KF3CT Assay for Monocyte Chemoattractant Protein 1 (MCP1/CCL2) Biomarker Activity (AID 2283073). The note with it: primary human keratinocytes with fibroblasts; actives raise or lower the signal. Put shortly:
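Keratinocytes and foreskin fibroblasts were co-cultured, dosed with chemical, and sampled 24 h later. MCP-1 was quantified by ELISA, and the endpoint was analyzed with bidirectional fitting using DMSO as negative control.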

Read-out in assay [5]: Matrix Metallopeptidase 9 (MMP9), MMP9 (gene 4318)
The assay can be described thus: BSK_KF3CT_MMP9: BioMAP Diversity Plus: KF3CT Assay for Matrix Metallopeptidase 9 (MMP9) Biomarker Activity (AID 2283074). The settings on record: primary human keratinocytes with fibroblasts; actives raise or lower the signal. Put shortly: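 Values come from bidirectional fitting relative to DMSO of MMP-9 levels, which were measured by ELISA. Measurements were taken 24 h after chemical dosing of a keratinocyte and foreskin fibroblast co-culture.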

Read-out in assay [6]: urokinase plasminogen activator (uPA), PLAU (gene 5328)
Kind of assay: BSK_KF3CT_uPA: BioMAP Diversity Plus: KF3CT Assay for urokinase plasminogen activator (uPA) Biomarker Activity (AID 2283075). The note with it: primary human keratinocytes with fibroblasts; actives raise or lower the signal. Put shortly:
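Values derive from bidirectional fitting against DMSO controls. Keratinocyte/foreskin fibroblast co-cultures received chemical; 24 h later uPA was detected by ELISA, with SRB total-protein staining in parallel wells for overt cytotoxicity.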

Read-out in assay [7]: CD40, CD40 (gene 958)
The assay can be described thus: BSK_LPS_CD40: BioMAP Diversity Plus: LPS Assay for CD40 Biomarker Activity (AID 2283076). The settings on record: primary human HUVEC with PBMC; actives raise or lower the signal. Put shortly: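 CD40 signal, measured by ELISA, is fitted in both directions relative to DMSO vehicle. The system is an LPS-driven human vascular primary co-culture of endothelial cells and PBMC, sampled 24 h after compound addition.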

Read-out in assay [8]: E-selectin (Homo sapiens) (UniProt P16581)
Kind of assay: BSK_LPS_Eselectin: BioMAP Diversity Plus: LPS Assay for Eselectin Biomarker Activity (AID 2283077). The settings on record: primary human HUVEC with PBMC; actives raise or lower the signal. Put shortly:
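Signal of E-selectin, detected by ELISA, served as the endpoint; cells were umbilical vein endothelium with PBMC, read 24 h after treatment. DMSO defined baseline, and both increases and decreases were fitted.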

Read-out in assay [9]: Interleukin-8 (IL8), CXCL8 (gene 3576)
The assay can be described thus: BSK_LPS_IL8: BioMAP Diversity Plus: LPS Assay for Interleukin-8 (IL8) Biomarker Activity (AID 2283078). The settings on record: primary human HUVEC with PBMC; actives raise or lower the signal. Put shortly: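 Endothelial cells and PBMC from human donors are co-cultured, treated with chemicals and LPS, then assayed for IL-8 by ELISA after 24 h. Parallel SRB staining (0.1% SRB after 10% TCA fixation, 560 nm) flags cytotoxicity.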

Assay [10] is described as follows: BSK_LPS_SRB: Viability Assessment in the BioMAP Diversity Plus: LPS Assay (AID 2283079).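 Also: total protein by sulforhodamine B absorbance as a cytotoxicity measure; measured one day after compound addition; fitted in both directions against DMSO so loss or gain of signal counts.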 The settings on record: primary human HUVEC with PBMC. Put shortly: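 Overt cytotoxicity was gauged by sulforhodamine B total-protein staining in a primary human vascular endothelial and mononuclear cell co-culture 24 h post-dosing. Activity was fitted in both directions relative to DMSO.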

Read-out in assay [11]: Interleukin-1 alpha (IL1a), IL1A (gene 3552)
Kind of assay: BSK_LPS_IL1a: BioMAP Diversity Plus: LPS Assay for Interleukin-1 alpha (IL1a) Biomarker Activity (AID 2283080). The note with it: primary human HUVEC with PBMC; actives raise or lower the signal. Put shortly: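 Measured: IL-1 alpha via ELISA at 24 h in LPS-activated human umbilical vein endothelium–PBMC co-culture. Baseline: DMSO, bidirectional fitting.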

Read-out in assay [12]: Monocyte Chemoattractant Protein-1 (MCP1), CCL2 (gene 6347)
Kind of assay: BSK_LPS_MCP1: BioMAP Diversity Plus: LPS Assay for Monocyte Chemoattractant Protein-1 (MCP1) Biomarker Activity (AID 2283081). The note with it: primary human HUVEC with PBMC; actives raise or lower the signal. Put shortly: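 LPS-stimulated HUVEC/PBMC co-culture; chemical, 24 h; MCP-1 by ELISA; bidirectional fit vs DMSO; cytotoxicity via SRB (0.1% stain, 10% TCA fix, 560 nm) in parallel wells.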

Assay [13] can be described thus: BSK_LPS_PGE2: BioMAP Diversity Plus: LPS Assay for Prostaglandin E2 (PGE2) Biomarker Activity (AID 2283082).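 As to AC50: secreted prostaglandin E2 measured by ELISA in LPS-stimulated co-culture.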 The note with it: primary human HUVEC with PBMC; actives raise or lower the signal. Put shortly: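 Primary human endothelial cells and blood mononuclear cells, co-cultured with LPS, receive test chemical; PGE2 ELISA follows at 24 h, with SRB-stained parallel cultures flagging cytotoxicity.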

Read-out in assay [14]: Macrophage colony-stimulating factor (MCSF), CSF1 (gene 1435)
Kind of assay: BSK_LPS_MCSF: BioMAP Diversity Plus: LPS Assay for Macrophage colony-stimulating factor (MCSF) Biomarker Activity (AID 2283083). The note with it: primary human HUVEC with PBMC; actives raise or lower the signal. Put shortly: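 Compound is added to a human vascular primary co-culture of umbilical vein endothelium and blood mononuclear cells. After 24 h, M-CSF is quantified by ELISA. Signal changes are fitted in both directions against DMSO.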

Read-out in assay [15]: Tissue Factor, F3 (gene 2152)
Kind of assay: BSK_LPS_TissueFactor: BioMAP Diversity Plus: LPS Assay for Tissue Factor Biomarker Activity (AID 2283084). The settings on record: primary human HUVEC with PBMC; actives raise or lower the signal. Put shortly:
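In this co-culture system of umbilical vein endothelium with PBMC, stimulated with LPS, cell-surface CD142 is detected by ELISA at 24 h. Endpoint values derive from bidirectional fitting, DMSO serving as baseline.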

Read-out in assay [16]: Vascular cell adhesion molecule 1 (VCAM1), VCAM1 (gene 7412)
Kind of assay: BSK_LPS_VCAM1: BioMAP Diversity Plus: LPS Assay for Vascular cell adhesion molecule 1 (VCAM1) Biomarker Activity (AID 2283086). The note with it: primary human HUVEC with PBMC; actives raise or lower the signal. Put shortly:
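Measured by ELISA: VCAM-1 in LPS-activated HUVEC/PBMC co-cultures 24 h after treatment. Values reflect bidirectional fitting with DMSO as baseline.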

Read-out in assay [17]: CD38, CD38 (gene 952)
Kind of assay: BSK_SAg_CD38: BioMAP Diversity Plus: SAg Assay for CD38 Biomarker Activity (AID 2283087). The note with it: primary human HUVEC with PBMC; actives raise or lower the signal. Put shortly:
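Measures CD38 on a human endothelial/PBMC co-culture driven by SEB and TSST-1, 24 h after compound exposure, using ELISA with fluorescence detection; DMSO defines baseline for bidirectional curve fitting.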

Read-out in assay [18]: CD40, CD40 (gene 958)
The assay can be described thus: BSK_SAg_CD40: BioMAP Diversity Plus: SAg Assay for CD40 Biomarker Activity (AID 2283088). The settings on record: primary human HUVEC with PBMC; actives raise or lower the signal. Put shortly: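 Fluorescence ELISA read-out of CD40 from umbilical vein endothelium plus peripheral blood mononuclear cells, sampled 24 h after dosing. Values come from bidirectional curve fitting with DMSO as baseline.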

Read-out in assay [19]: CD69, CD69 (gene 969)
The assay can be described thus: BSK_SAg_CD69: BioMAP Diversity Plus: SAg Assay for CD69 Biomarker Activity (AID 2283089). The settings on record: primary human HUVEC with PBMC; actives raise or lower the signal. Put shortly: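 HUVEC co-cultured with PBMC were dosed with chemical, and CD69 was measured by ELISA with fluorescence read-out 24 h later. Bidirectional curve fitting used DMSO as negative control and activity baseline.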

Read-out in assay [20]: Tumor necrosis factor (Homo sapiens) (UniProt P01375)
The assay can be described thus: BSK_LPS_TNFa: BioMAP Diversity Plus: LPS Assay for Tumour Necrosis Factor alpha (TNFa) Biomarker Activity (AID 2283085). The settings on record: primary human HUVEC with PBMC; actives raise or lower the signal. Put shortly:
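ELISA-based TNFa endpoint in a human endothelial–PBMC co-culture sampled 24 h post-exposure. Curves were fitted in both directions using DMSO as baseline of activity.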

Some structures have more than one record in an assay (separate samples or runs), and their calls can disagree. Active and inactive are the calls of the source. The calls were made as follows: active = hit-call score of the fitted dose curve at least 0.9, where 1 is the maximum; inactive = score below 0.9.

Sequence of Tumor necrosis factor (Homo sapiens) (P01375 whole entry, looked up): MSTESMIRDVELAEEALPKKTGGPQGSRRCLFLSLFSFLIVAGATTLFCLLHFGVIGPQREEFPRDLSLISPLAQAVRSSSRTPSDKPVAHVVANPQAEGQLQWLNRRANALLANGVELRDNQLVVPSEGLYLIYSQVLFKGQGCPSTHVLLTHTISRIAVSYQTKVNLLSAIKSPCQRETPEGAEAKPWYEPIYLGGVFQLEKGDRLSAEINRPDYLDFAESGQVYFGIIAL
Sequence of E-selectin (Homo sapiens) (P16581 whole entry, looked up): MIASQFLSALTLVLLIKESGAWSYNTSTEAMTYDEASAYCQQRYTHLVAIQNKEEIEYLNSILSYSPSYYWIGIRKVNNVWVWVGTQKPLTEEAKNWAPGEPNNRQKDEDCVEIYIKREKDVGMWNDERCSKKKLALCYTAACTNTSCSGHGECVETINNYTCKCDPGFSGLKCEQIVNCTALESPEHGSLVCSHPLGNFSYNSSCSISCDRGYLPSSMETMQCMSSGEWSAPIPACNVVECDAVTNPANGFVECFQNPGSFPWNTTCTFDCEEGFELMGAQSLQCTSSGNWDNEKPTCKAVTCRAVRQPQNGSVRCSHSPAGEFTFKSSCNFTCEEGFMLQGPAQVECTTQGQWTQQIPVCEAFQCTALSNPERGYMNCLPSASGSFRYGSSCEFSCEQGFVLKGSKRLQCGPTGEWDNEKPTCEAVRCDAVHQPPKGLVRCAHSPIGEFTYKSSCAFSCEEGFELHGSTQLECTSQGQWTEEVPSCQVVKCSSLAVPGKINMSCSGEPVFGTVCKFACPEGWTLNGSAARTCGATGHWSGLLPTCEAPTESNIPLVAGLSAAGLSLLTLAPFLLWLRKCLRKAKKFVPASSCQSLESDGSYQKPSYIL

With `c1ccc(OP(Oc2ccccc2)Oc2ccccc2)cc1`, the result in assay [1], in assay [2], in assay [3], in assay [4], in [5] and in [6] was inactive. The result in assay [7], in assay [8], in [9], in assay [10], in assay [11] and in assay [12] was inactive. In addition, the outcome in assay [13], in [14], in assay [15], in assay [16], in [17] and in [18] was inactive. Further, the result in assay [19] was inactive.

Regarding `CCCCc1ccccc1`, the result in assay [1], in assay [2], in assay [3], in assay [4], in [5] and in assay [6] was inactive. For the same compound, the outcome in [7], in assay [8], in assay [9], in assay [10], in [11] and in assay [12] was inactive. Besides, the result in assay [13], in [15], in assay [20], in assay [16], in assay [17] and in [18] was inactive. For the same compound, the outcome in [19] was inactive.

As to `O=C(O)C(F)(F)OC(F)(F)C(F)(F)OC(F)(F)F`, the AC50 (usually the midpoint of the concentration-response curve, whichever way the signal moves) in assay [1] is 47.7 µM (active). For the same compound, the outcome in [1], in assay [2], in [4], in [5], in assay [6] and in assay [7] was inactive. In addition, the result in assay [9], in assay [10], in assay [11], in assay [12], in assay [13] and in assay [15] was inactive. Besides, the outcome in [20], in assay [16], in assay [17], in [18] and in assay [19] was inactive.

Consider `c1ccc2c(c1)Nc1ccccc1S2`, for which the outcome in assay [1], in [3], in [4], in assay [5], in assay [6] and in assay [7] was inactive. Besides, the result in assay [8], in assay [9], in [10], in assay [11], in [12] and in [14] was inactive. Moreover, the result in assay [15], in [16], in assay [17] and in assay [19] was inactive. Moreover, the AC50 in [2] is 27.3 µM (active); in assay [13], 0.374 µM (active); in assay [18], 26.8 µM (active).

The record behind these values is PubChem BioAssay (EPA / NIEHS).
